The sample as a whole holds a higher share of hits than the screen did.
IL-1B inflam inh – blocks inflammasome-driven IL-1 beta release; 360,000 tested, 4.7% active; AID 743279; THP-1 LPS/ATP IL-1B secretion, AlphaLISA, 16 h; active compounds read low; activity change, % at 57.5 µM; in the data active = activity change below about -50%; inconclusive = mostly about -30% to -49%
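Secreted IL-1B measured by AlphaLISA bead assay after 16 h compound exposure of THP-1 cells; compounds (final up to 57.5 uM) added 1 h before LPS (250 ng/mL) and ATP (1.25 mM) stimulation; lower signal means less secretion.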
DT40 TDP1 CPT – DT40-hTDP1 cell growth loss with CPT; chicken DT40 Tdp1-/-;hTDP1 cells + 20 nM CPT, ATP luminescence, 48 h; Potency, µM (highest dose often 46.2 µM), without a hit: top-dose activity change, negative = growth inhibition, usual class: inhibitors; 420,000 tested, 12% active; AID 686979; also: potency is read from the fitted curve at half-maximal effect; nearly all actives have a fitted effect of over 55% in size
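Chicken DT40 Tdp1-/- cells complemented with human TDP1, 400 cells/well, exposed to compounds plus 20 nM camptothecin for at least 48 h at 37 C; viability read as ATP content by CellTiter-Glo luminescence.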
HT1080 IDH1KD tx – HT-1080 IDH1 knockdown cell toxicity (counter line); Potency, µM (series often up to 46.1 µM), for the others: at the top dose activity, negative = toxicity, most hits filed as cytotoxic; AID 686971; HT-1080 IDH1 knockdown viability, ATP luminescence, 48 h; 360,000 tested, 2% active;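 also: potency is read from the fitted curve at half-maximal effect; 0% = DMSO wells and -100% = cell-free medium wells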
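Cytotoxicity counter-line: IDH1KD HT-1080, 48 h, CellTiter-Glo. Curves classed by r2, magnitude and activity.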
TDP1 cell noCPT – qHTS for Inhibitors of human tyrosyl-DNA phosphodiesterase 1 (TDP1): qHTS in cells in absence of CPT; DT40 Tdp1-/- hTDP1 cells, no CPT, ATP luminescence, 48 h; Potency, µM (series often up to 46.2 µM), for inactives: at the top dose activity change, negative = growth inhibition, most hits filed as inhibitors; 420,000 tested, 15% active; AID 686978, 2013; also: potency is read from the fitted curve at half-maximal effect; nearly all actives have a fitted effect of over 55% in size
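Growth of hTDP1-complemented DT40 Tdp1-knockout cells is measured by ATP luminescence after at least 48 hr compound exposure at 37 °C, with DMSO substituting for the 20 nM CPT used in the parallel screen.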
HT1080NT lethal – kills 2HG-producing HT-1080-NT fibrosarcoma cells | 360,000 tested, 1.6% active | AID 686970 | Potency, µM (titrated, usually from 46.1 µM), for inactives: at the highest dose activity, negative = less viability, actives largely listed as cytotoxic | HT-1080-NT fibrosarcoma viability, CellTiter-Glo ATP luminescence, 48 h;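 also: NT is the 2HG producing partner of a matched IDH1 knockdown line; potency is read from the fitted curve at half-maximal effect; 0% = DMSO-treated cells and -100% = media-only wells without cells; nearly all actives have a fitted effect of over 55% in size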
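Fibrosarcoma NT cells, 750 per well in 5% FBS RPMI, were exposed to compound for 48 hours. Viability: CellTiter-Glo luminescence.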
ALOX12 inh – blocks human arachidonate 12S-lipoxygenase; purified 12hLO, xylenol orange hydroperoxide absorbance; Potency, µM (titrated, usually from 108 µM), without a hit: top-dose activity change, negative = inhibition, hits mostly inhibitors; 580,000 tested, 1.1% active; AID 1671190; also: potency is read from the fitted curve at half-maximal effect
Target sequence (P18054 whole entry, looked up): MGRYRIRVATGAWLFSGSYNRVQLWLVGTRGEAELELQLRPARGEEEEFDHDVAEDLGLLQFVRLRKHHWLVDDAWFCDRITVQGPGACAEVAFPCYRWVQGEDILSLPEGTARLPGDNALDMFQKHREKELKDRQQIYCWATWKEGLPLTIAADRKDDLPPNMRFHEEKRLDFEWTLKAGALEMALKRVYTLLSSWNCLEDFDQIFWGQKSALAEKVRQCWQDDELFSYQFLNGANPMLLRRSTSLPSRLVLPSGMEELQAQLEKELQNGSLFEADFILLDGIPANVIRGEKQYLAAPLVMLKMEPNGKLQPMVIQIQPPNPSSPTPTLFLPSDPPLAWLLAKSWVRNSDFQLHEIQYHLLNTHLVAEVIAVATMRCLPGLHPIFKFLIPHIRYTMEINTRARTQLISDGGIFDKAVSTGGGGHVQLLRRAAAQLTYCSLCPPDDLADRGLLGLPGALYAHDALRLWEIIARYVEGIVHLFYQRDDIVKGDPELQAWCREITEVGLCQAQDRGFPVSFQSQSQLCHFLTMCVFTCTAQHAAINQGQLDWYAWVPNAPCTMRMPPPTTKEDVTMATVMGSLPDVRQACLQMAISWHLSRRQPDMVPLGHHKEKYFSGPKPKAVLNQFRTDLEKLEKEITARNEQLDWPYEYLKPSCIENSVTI
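Purified human 12hLO (150 nM final) in 25 mM Hepes, 0.01% Triton X-100, pH 7.0 was preincubated 15 min at room temperature with compound. Then 40 uM arachidonic acid was added, 30 min. Hydroperoxide was read by Fe-XO absorbance ratio 573/405 nm.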
* hit, by the source's call; ? = inconclusive; . = no result given; [ ] = another dose, or the depositor's remark. Unless noted, calls follow the shape of the dose curve; as a rule, active = well fitted curve in the direction sought with a large enough effect; inconclusive = small, poorly fitted or top-dose-only effect, or another doubt; inactive = no such curve, though single readings can be large; an effect the other way counts as inactive or inconclusive. Unless noted, % is scaled to controls: 0 for no effect and ±100 for the full control effect.

SMILES	IL-1B inflam inh	DT40 TDP1 CPT	HT1080 IDH1KD tx	TDP1 cell noCPT	HT1080NT lethal	ALOX12 inh
O=C(NC1C[C@H]2CC[C@@H](C1)N2C(=O)c1ccco1)c1ccncc1 (stereo partly specified)	.	.	.	.	.	-4%
NC(=O)c1ccc(N2CCN(c3ccc(O)cc3)CC2)c([N+](=O)[O-])c1	11	?	-24%	16µM*	-21%	?
CCN(CC)S(=O)(=O)c1ccc(=O)n(CC(=O)c2c[nH]c3ccccc23)c1	.	.	.	.	.	-5%
CCCCCOc1ccc2c(C)c(CCCCC)c(=O)oc2c1	.	.	.	.	.	-1%
O=C(CC1C(=O)NCCN1Cc1ccc(-c2ccccc2)cc1)NCCOc1cccnc1 (stereo unspecified)	-3	?	-11%	16µM*	-10%	0%
Cc1cc(C)c(Nc2ncnc3c2cnn3C)c(C)c1	.	21µM*	.	16µM*	.	-55%
C#Cc1ccc([C@@H]2C=C(C(=O)NCc3nc4ccccc4[nH]3)O[C@H](OCC)[C@H]2CCCO)cc1	-18	?	-9%	?	-8%	10%
C=CCNC(=O)c1cnn2c1NC(=C)C=C2C	.	10%	.	1%	.	.
CCOC(=O)c1c(S(=O)(=O)Nc2cc(C)ccc2OC)c(C)n(C)c1C	.	.	.	.	.	16%
CCOC(=O)c1ccc(NC(=O)c2ccc3c(c2)c(C)c(C)n3Cc2ccc(F)cc2)cc1	.	9.2µM*	.	8.2µM*	.	-9%
CC(C)(C)n1nnnc1C(c1cccs1)N(Cc1ccc(Cl)cc1)CC1CCCO1 (stereo unspecified)	0	21µM*	?	16µM*	-26%	0%
CC(=O)N1CC2(CCCCN2Cc2cccc(C(N)=O)c2)Cc2ccccc21 (stereo unspecified)	.	.	.	.	.	3%[6.33 µM]
CCOc1ccc(/C=C/C(=O)c2cccs2)cc1	.	27µM*	.	?	.	.
O=C(COC(=O)Cn1cnc2ccccc2c1=O)Nc1ccc(Cl)cc1	14	-25%	-3%	-3%	8%	-2%
CC(=O)N1CCCC1c1nc2ccccc2n1Cc1cccc(Cl)c1 (stereo unspecified)	.	-22%	.	?	.	0%
O=C1[C@H](Cc2ccccc2)NCC=CC[C@H](c2ccco2)N1Cc1ccccc1	-11	21µM*	-3%	?	-15%	?
CCc1nc(SCC(=O)Nc2nnc(CC)s2)c2c(C)c(C)sc2n1	29	-8%	24%	-4%	28%	13%
CCCc1ccc(S(=O)(=O)N2CCC(n3cnnc3C)CC2)cc1	.	.	.	.	.	1%
Cc1ccc(NC(=O)c2nc(S(C)(=O)=O)ncc2N(Cc2ccco2)Cc2ccccc2F)c(C)c1	.	12µM*	.	9.2µM*	.	-14%
Cc1c(C)n(Cc2ccc(F)cc2)c2ccc(C(=O)NCc3ccco3)cc12	.	?	.	?	.	0%
Cc1ccc(NC(=O)CCC2CCN(C(=O)c3ccccc3F)CC2)cc1	.	.	.	.	.	30%
O=C(c1csnn1)N1CCC2(CC1)CCN(c1ccccc1)CC2	.	11%	.	?	.	?
CCOc1ccc(S(=O)(=O)N2CCCCC2)cc1NC(=O)C1COc2ccccc2O1 (stereo unspecified)	-8	?	-1%	?	0%	-11%
CCCn1cnc2cc(NC(=O)c3cc(OC)c(OC)c(OC)c3)ccc21	.	?	.	?	.	-6%
Cc1ccc(S(=O)(=O)C(CNC(=O)C(C)C)c2cccs2)cc1 (stereo unspecified)	-1	-7%	2%	13%	16%	-10%
SMILES	IL-1B inflam inh	DT40 TDP1 CPT	HT1080 IDH1KD tx	TDP1 cell noCPT	HT1080NT lethal	ALOX12 inh
CCOC(=O)c1ccc2ncc(C(=O)OCC)c(NCCCOC(=O)c3ccccc3)c2c1	.	.	.	.	.	-47%
Fc1ccc(-c2n[nH]c(=S)n2/N=C/c2c[nH]c3ccccc23)cc1	5	7.3µM*	-7%	6.5µM*	3%	?
CCc1ccccc1NC(=O)COc1ccc2c(=O)c(Oc3cc(C)ccc3C)coc2c1	5	18µM*	-10%	23µM*	-3%	-8%
O=C(O)c1cc(F)cc(Br)c1	.	.	.	.	.	-97%
Cc1ccccc1C(=O)Nc1cccc(N)c1	-15	2%	4%	1%	2%	1%
O=C(NC1C2CC3CC(C2)CC1C3)c1cccc2c(Br)cccc12 (stereo unspecified)	.	.	.	.	.	0%
Cc1cc(NC(=O)C2CCN(S(=O)(=O)c3ccc(Br)s3)CC2)ccc1Br	.	?	.	16µM*	.	-27%
COc1ccc2cc(C3CC(c4cccs4)=NN3S(C)(=O)=O)c(Cl)nc2c1 (stereo unspecified)	-17	16µM*	-2%	?	-1%	-8%
Cc1ccc(S(=O)(=O)N2CCN(C(=O)c3cc(-c4ccc(Br)cc4)n[nH]3)CC2)c(C)c1	.	16µM*	.	12µM*	.	-20%
CCc1cccc(NC(=O)C2CCCN(c3cnn(Cc4ccccc4)c(=O)c3)C2)c1 (stereo unspecified)	.	.	.	.	.	40µM*
COc1ccc(C(=O)/C=C/c2ccccc2)c(O)c1	-99*	?	-23%	23µM*	-27%	21%
COc1ccccc1N(C)S(=O)(=O)c1ccc(C(=O)NCc2ccc3c(c2)OCO3)cc1	1	-14%	-2%	23µM*	-20%	10%
CCN(CC)C(=O)c1ccc(COc2ccccc2Cl)cc1	-59*	?	-13%	?	-3%	-1%
CCCN1C(=O)C(NC(=O)CC)(C(F)(F)F)N=C1c1ccccc1 (stereo unspecified)	.	.	.	.	.	32%
CCOCCn1c(SCc2ccc(C)cc2)nc2c1c(=O)[nH]c(=O)n2C	23	13µM*	0%	?	13%	-4%[57.4 µM]
COC(=O)c1c(NC(C)=O)sc(Cc2ccccc2)c1C	28	-25%	-17%	-27%	-5%	0%[57.4 µM]
O=C(NCCc1ccc(Cl)cc1)c1cc(S(=O)(=O)N2CCCC2)ccc1F	-5	26µM*	-17%	16µM*	-7%	2%

Compound activity (PubChem BioAssay)
